In all, about 1,100 compounds went through this assay and about 790 (72%) were called active. The set was probably picked from earlier hits. A selection follows. A number with no mark means an inactive call.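 How the source made its calls: active means mean inhibition across replicates above the hit cutoff set in the primary screen (cut at about 26% in these data); inactive means the rest.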
biological target: Acyl-protein thioesterase 2 (Homo sapiens) (UniProt O95372); assay: LYPLA2 inhibitors, retest, confirmation, counter-screen for PME1 inhibitor project, biochemical, fluorescence polarization, FP-Rh probe ABPP (AID 2232); details: recombinant LYPLA2, FP-Rh probe fluorescence polarization; at 5.9 µM; stronger effect = higher value;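 further: blocked labeling of the enzyme by serine hydrolase FP-Rh probe lowers polarization; 0% = enzyme with DMSO and 100% = wells lacking LYPLA2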
Sequence (O95372 whole entry, looked up): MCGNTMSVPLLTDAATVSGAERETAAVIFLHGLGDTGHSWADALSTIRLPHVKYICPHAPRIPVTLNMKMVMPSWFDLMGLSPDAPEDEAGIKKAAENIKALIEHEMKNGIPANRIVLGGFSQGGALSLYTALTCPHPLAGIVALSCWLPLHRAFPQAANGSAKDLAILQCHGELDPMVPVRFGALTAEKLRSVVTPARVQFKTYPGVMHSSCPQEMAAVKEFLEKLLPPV

Row | SMILES | inhibition
1 | Cc1cc(OCCCN2CCN(Cc3ccccc3)CC2)ccc1[N+](=O)[O-] | 40.4% (active)
2 | COc1ccc(-c2nc(CS(=O)CC(=O)NCc3ccccn3)c(C)o2)cc1 (stereo not drawn) | 9.85%
3 | CCCCCC1CCC(c2nnc(SCC(C)=O)o2)CC1 (stereo not drawn) | 37.8% (active)
4 | Cc1c(C)c2ccc(OCC(=O)N3CCN(c4cccc(Cl)c4)CC3)cc2oc1=O | 45.7% (active)
5 | O=[N+]([O-])c1ccc(N2CCN(CC(O)COc3ccccc3)CC2)cc1 (stereo not drawn) | 29.1% (active)
6 | O=C(CCCN1C(=O)c2cccc3cccc(c23)C1=O)N1CCN(Cc2ccc3c(c2)OCO3)CC1 | 55.4% (active)
7 | Cc1ccc(C(c2sc3nc(C)nn3c2O)N2CCN(c3ccc(F)cc3)CC2)cc1 (stereo not drawn) | 30% (active)
8 | O=C(c1cc(-c2ccc(Cl)cc2)on1)N1CCN(c2ccccc2)CC1 | 2.82%
9 | O=C(CCCN1C(=O)CSc2ncccc21)N1CCN(c2cccc(C(F)(F)F)c2)CC1 | 60.9% (active)
10 | CCC(=O)c1ccc(OCC(O)CN2CCN(c3cccc(C(F)(F)F)c3)CC2)cc1 (stereo not drawn) | 62.3% (active)
11 | CCOc1ccc(C(=O)NC(=S)Nc2ccc(N3CCOCC3)c(Cl)c2)cc1[N+](=O)[O-] | 21.8%
12 | O=C(c1ccco1)N1CCN(C(=S)Nc2cc(F)cc(F)c2)CC1 | 44.1% (active)
13 | O=C(Cc1ccc(-n2c(=O)[nH]c3ccccc3c2=O)cc1)N1CCN(c2cccc(Cl)c2)CC1 | 48.3% (active)
14 | COc1ccc(CCNc2nc(-c3cccc(NC(C)=O)c3)cs2)cc1OC | 3.07%
15 | Cc1nc([N+](=O)[O-])cn1CC(=O)Nc1ccc(Cl)cc1 | 34.4% (active)
16 | CC(=O)c1ccc(N2CCN(C(=O)C3CCN(S(=O)(=O)c4ccc5c(c4)CC(C)N5C(=O)C4CC4)CC3)CC2)cc1 (stereo not drawn) | 72% (active)
17 | O=C(COc1ccc(Cl)cc1)N1CCN(c2cccc(C(F)(F)F)c2)CC1 | 63.1% (active)
18 | Nc1[nH][nH]c(=O)c1N=Nc1ccc2c(c1)OCO2 | 1.18%
19 | COc1ccc(N2CCN(C(=O)c3ccc(N4CCCCS4(=O)=O)cc3)CC2)cc1 | 56.2% (active)
20 | CCOC(=O)c1cc2cc(-c3c(C(=O)OCC)oc4cc(O)cc(O)c4c3=O)ccc2o1 | 36.7% (active)
21 | O=[N+]([O-])c1ccc(Oc2ccc(F)cc2Br)c2ccncc12 | 33.5% (active)
22 | CCC(CC)COC(=O)C1=C(C)NC(=O)NC1c1ccc([N+](=O)[O-])cc1 (stereo not drawn) | 48.5% (active)
23 | CN(CCc1ccccn1)C(=O)c1ccc(OC2CCN(CCc3ccccc3)CC2)cc1 | 21.1%
24 | Cc1cc(C)c(C#N)c(SCc2[nH]nc3c2C(c2ccccc2)C(C#N)=C(N)O3)n1 (stereo not drawn) | 48.2% (active)

Row | SMILES | inhibition
25 | Cc1nn(Cc2ccccc2)c(C)c1CNC(=O)c1ccc(F)c(S(=O)(=O)N2CCOCC2)c1 | -0.54%
26 | O=C(Nc1ccc(N2CCN(C(=O)c3ccccc3)CC2)c(Cl)c1)c1cccnc1 | 27% (active)
27 | CCCCCCOc1ccc(OC(=O)c2cccnc2)cc1 | 59.1% (active)
28 | Cc1nc([N+](=O)[O-])cn1CC(=O)Nc1ccc2c(c1)OCO2 | 26.8% (active)
29 | Cc1ccc(N2CCN(C3=NC(=O)/C(=C\c4cccs4)S3)CC2)cc1 | 56.2% (active)
30 | O=C1C2CCCN2C(=O)N1CCCCN1CCN(c2cccc(C(F)(F)F)c2)CC1 (stereo not drawn) | 55.6% (active)
31 | N#Cc1cc([N+](=O)[O-])ccc1Oc1cccc(/C=N/NC(=O)c2ccc(Cl)cc2)c1 | 15.7%
32 | CCC(=C/c1sc2ccc3ccccc3c2[n+]1C)/C=C1\Sc2ccc3ccccc3c2N1C | 0.49%
33 | CCc1ccc(NC(=O)c2ccc(Cn3cc([N+](=O)[O-])cn3)cc2)cc1 | 19.7%
34 | Cc1cccc(OCC(O)CN2CCN(CCN3C(=O)c4cccc5cccc(c45)C3=O)CC2)c1C (stereo not drawn) | 42.9% (active)
35 | O=C(CC1SC(N2CCCC2)=NC1=O)Nc1ccc(C(=O)NCCc2ccc(F)cc2)cc1 (stereo not drawn) | 43.7% (active)
36 | CC(=O)N1c2ccc(S(=O)(=O)N3CCC(C(=O)N4CCN(c5ccccc5)CC4)CC3)cc2CC1C (stereo not drawn) | 47.4% (active)
37 | Cc1ccc(/C=N/NC(=O)C(NC(=O)c2ccccc2)c2n[nH]c(=O)c3ccccc23)cc1 (stereo not drawn) | 56.2% (active)
38 | COc1ccc(N2CC(C(=O)NCCN3C(=O)S/C(=C\c4cccnc4)C3=O)CC2=O)c(OC)c1 (stereo not drawn) | 6.43%
39 | CSc1cccc(NC(=O)CN2C(=O)COc3ccc(S(=O)(=O)N4CCOCC4)cc32)c1 | 33.8% (active)
40 | N#Cc1ccc(C2=CC(=O)C[C@H](c3ccc(Cl)cc3)C2)cc1 | 42% (active)
41 | Cc1nn2c(=O)cc(COC(=O)c3ccc(NC(=O)C(C)(C)C)cc3)nc2s1 | 27.5% (active)
42 | CCN(CC)C(=O)CC1(c2ccccc2OC)CCOC(C(C)C)C1 (stereo not drawn) | 4.28%
43 | COCCOC(=O)c1sc(=S)n(CCOC)c1N | 21.3%
44 | COc1ccccc1C(=O)NC(CCSC)C(=O)N1CCN(C/C=C/c2ccccc2)CC1 (stereo not drawn) | 31.7% (active)
45 | O=C(Nc1ccc(N2CCN(C(=O)c3cccs3)CC2)cc1)c1cccnc1Cl | 37.2% (active)
46 | O=C(COc1ccc(NC(=O)c2ccccc2[N+](=O)[O-])cc1)c1ccc(F)cc1 | 34.8% (active)
47 | CCN(CC)c1ccc(C(=O)NNC(=O)CCc2nc3ccccc3c(=O)[nH]2)cc1 | 1.17%
48 | COc1ccc(C(C#N)Nc2ccc(C)cc2)cc1 (stereo not drawn) | 3.09%

Source: PubChem BioAssay AID2232 (The Scripps Research Institute Molecular Screening Center, 2010)
